In PMC5540273 (PLoS ONE, 2017):

These compounds were tested on CHEK1. Conditions: concentration: 1 μM, replicates: in singlicate; n = 1.
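Note: KINOMEscan kinase panel screen.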

Compound | %Inh [%]
COc1cc(Nc2nccc(N3CCC(NS(=O)(=O)c4ccc(NC(C)=O)cc4)CC3)n2)cc(OC)c1OC [GSK1379825] | 0
O=C1NC(=O)C(c2ccccc2Cl)=C1Nc1cccc(Cl)c1 [SB-342409] | 7
Cc1cc(-c2ccnc(Nc3cccc(C#N)c3)n2)cc(C)c1O [GSK1440913] | 0
CC(C)NCC(Cc1ccccc1)NC(=O)c1cc(Br)c(-c2ccnc3[nH]ccc23)s1.Cl.Cl (stereo not shown) [GSK1383281] | 0
Nc1ncc(-c2ccc3nccc(-c4ccncc4)c3c2)cc1S(=O)(=O)N1CCCCC1 [GSK1693850] | 1
COc1cc(Nc2ccnc3cc(-c4ccncc4)ccc23)cc(OC)c1OC.Cl [GW494610] | 0
COC(=O)Nc1nc2ccc(Oc3ccc(NC(=O)Nc4cc(C(F)(F)F)ccc4F)cc3)cc2[nH]1.Cl [GW654607] | 0
c1ccc(Oc2ccc(Nc3ccnc4cc(-c5ccc(CN6CCCCC6)o5)ccc34)cc2)nc1 [GW567143] | 0
COc1cccc(CC(=O)N2CCc3cc(-c4cn(C)c5ncnc(N)c45)ccc32)c1 [GSK2608899] | 0
COc1ccc(C)c(Nc2ccnc(Nc3ccc(-c4cnc[nH]4)cc3)n2)c1.Cl [GW784041] | 0
CCNC(=O)/C=C/c1n[nH]c2cc(Sc3ccccc3C(=O)NC)ccc12 | 0
Cl.N#CCc1ccc(Nc2nccc(Nc3ccc(Oc4ccccc4)cc3)n2)cc1 [GW639905] | 38
CC(=O)Nc1cn2nc(Oc3cccc(NC(=O)c4cccc(C(F)(F)F)c4)c3)ccc2n1 | 0
